# RE007 growth inh: less growth of the S. pombe RE007 Vpr strain; S. pombe RE007 Vpr strain, BacTiter-Glo ATP luminescence, 24 h; Potency, µM (series often up to 92.2 µM), usual class: inhibitors; hit rate 0.21% among 360,000; AID 651644; active = well fitted falling curve with a large enough effect; inconclusive = small, poorly fitted or top-dose-only effect; inactive = no such curve, though single readings can be large or run the other way; also: nearly all actives have a fitted effect of over 50% in size
#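 Fission yeast RE007 carrying one integrated HIV-1 vpr copy, seeded at OD 0.01 in PMG+AL medium with 23 nL pinned compound. Grown 24 h at 30 degrees; viability read by BacTiter-Glo luminescence after 5 min.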
# Tb PYK inh: T. brucei pyruvate kinase inhibition; Q57TT1; TbPYK enzyme, Kinase-Glo Plus ATP luminescence, 45 min; Potency, µM (series often up to 76.8 µM), hits mostly inhibitors; hit rate 0.12% among 410,000; also: nearly all actives have a fitted effect of over 50% in size
#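 Enzyme and substrate buffer are dispensed first and compound is pin-transferred. ADP at 130 uM final then starts the reaction, which runs 45 min at room temperature. Detection reagent is added for 10 min before luminescence is imaged.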
# AmpC inh no detg: inhibitors of E. coli AmpC beta-lactamase without detergent; hit rate 0.52% among 330,000; AmpC nitrocefin hydrolysis, absorbance 480 nm, 0.0001% Triton; P00811; Potency, µM (series often up to 57.1 µM), actives largely listed as inhibitors; also: nearly all actives have a fitted effect of over 20% in size
# Target sequence (P00811 whole entry, looked up): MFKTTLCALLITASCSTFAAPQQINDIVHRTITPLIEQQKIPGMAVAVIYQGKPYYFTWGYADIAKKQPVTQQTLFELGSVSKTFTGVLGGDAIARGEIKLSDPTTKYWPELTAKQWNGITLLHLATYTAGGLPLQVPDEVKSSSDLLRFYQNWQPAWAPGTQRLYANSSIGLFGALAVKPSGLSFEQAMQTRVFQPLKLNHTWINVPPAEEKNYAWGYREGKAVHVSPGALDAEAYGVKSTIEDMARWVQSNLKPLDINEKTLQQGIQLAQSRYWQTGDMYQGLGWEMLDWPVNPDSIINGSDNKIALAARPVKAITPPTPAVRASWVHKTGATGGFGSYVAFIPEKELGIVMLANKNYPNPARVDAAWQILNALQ
#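 20 mM phosphate pH 7.0 + 0.01% (detergent screen) or 0.0001% Triton X-100; 5.3 nM AmpC reagent; cpd preinc 15 min RT; nitrocefin (800 uM stock) to start; A480 q20 s × 4 min; Activity was normalised to no-enzyme and no-compound control wells.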
# SARS PLpro yeast: SARS-CoV PLP inhibition in yeast; S. cerevisiae expressing SARS-CoV PLpro, growth rescue; hit rate 0.19% among 330,000; Potency, µM (series often up to 32.9 µM), actives largely listed as activators; calls by dose curve; also: nearly all actives have a fitted effect of over 55% in size
# AmpC detergent: AmpC beta-lactamase inhibition with detergent present; hit rate 0.041% among 370,000; Potency, µM (highest dose often 114 µM), hits mostly inhibitors; AmpC hydrolysis of nitrocefin, absorbance 480 nm, 0.01% Triton; P00811; also: nearly all actives have a fitted effect of over 25% in size
#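 AmpC (5.3 nM in the dispensed reagent) in 20 mM phosphate pH 7.0 with 0.01% (detergent screen) or 0.0001% Triton X-100 was preincubated with compounds for 15 min at room temperature. Nitrocefin was then added from an 800 uM solution, and hydrolysis was followed at 480 nm.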
# Sm TGR block: inhibitors of Schistosoma mansoni thioredoxin glutathione reductase. Potency, µM (titrated, usually from 114 µM), actives largely listed as inhibitors. hit rate 3% among 360,000. purified TGR, DTNB reduction, TNB absorbance 405 nm; also: nearly all actives have a fitted effect of over 60% in size
#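 First, TGR (20 nM dispensed) and NADPH were mixed with compound. Second, a 15 min room-temperature incubation followed. Third, further NADPH and then DTNB were added to start the reaction. Finally, TNB absorbance was monitored kinetically.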
# Hits are given with their value; – = inactive; ? = inconclusive; · = no result shown; [ ] = remark or other dose. This is a sample that favours compounds with a hit; in the whole collection about 3.3% have one here. Unless noted, calls follow the shape of the dose curve; as a rule, active = well fitted curve in the direction sought with a large enough effect; inconclusive = small, poorly fitted or top-dose-only effect, or another doubt; inactive = no such curve, though single readings can be large; an effect the other way counts as inactive or inconclusive.
SMILES,RE007 growth inh,Tb PYK inh,AmpC inh no detg,SARS PLpro yeast,AmpC detergent,Sm TGR block
COc1ccc(CN2CCNCC2)cc1,–,–,–,?,–,50µM
COc1ccc(C2CC(c3cccs3)=NN2C(=O)c2ccccc2)cc1OC (stereo not given),–,–,–,–,–,–
CCc1ccc(CNc2ccc(O)cc2)cc1,–,–,–,?,–,22µM
COCCn1c(C)cc(O)c(C(c2ccccc2)N2CCN(C)CC2)c1=O (stereo not given),·,–,·,·,–,6.31µM
COC(=O)c1ccc2c(=O)n(CCO)c(=S)[nH]c2c1,–,–,–,–,–,–
[O]=[Bi][O]C(=O)[O][Bi]=[O],·,–,·,·,·,·
Cc1c(CCOC(=O)c2ccc(N3CCOCC3)c([N+](=O)[O-])c2)sc[n+]1CC#N,–,–,–,–,–,0.891µM
COc1ccc(NC(=O)CSc2ccc(-c3ccco3)nn2)cc1,–,–,–,–,–,14µM
COCCCNC(=O)c1ccc(-n2c(-c3ccccc3)cc3c2CCC(C)C3)cc1 (stereo not given),·,–,·,·,–,–
O=C(O)C1C2C=CC(O2)C1C(=O)Nc1ccccc1C(F)(F)F (stereo not given),–,–,–,–,–,8.9µM
COc1cc(C(=O)O/N=C2\C=CC(=O)C(C)=C2)cc(OC)c1OC,?,–,–,–,–,3.2µM
CCn1nnnc1NCc1cccn1C,–,–,–,–,?,50.1µM
Cc1ccc2c(=O)cc(C(=O)Nc3cccc(C(F)(F)F)c3)oc2c1C,·,–,·,·,–,–
CCOC(=O)N1CCC(NC(=O)CS(=O)Cc2nc(-c3ccc(OC)c(OC)c3)oc2C)CC1 (stereo not given),–,–,–,–,?,?
NS(=O)(=O)c1ccc(NC(=O)COC(=O)c2ccc([N+](=O)[O-])s2)cc1,–,–,–,–,–,25µM
CCOC(=O)N1CCN(CC(=O)c2ccc3c(c2)CCN3C(C)=O)CC1,–,–,–,–,–,20µM
Oc1ccc(N=Cc2ccc(O)c(O)c2)cc1,–,?,–,–,–,22µM
O=c1c(-c2ccc(Cl)cc2)c(C(F)(F)F)oc2c(CN3CCCCC3)c(O)ccc12,·,–,·,·,–,–
COc1ccc(NC(=O)CC2(CC(=O)N3CCOCC3)CCCC2)cc1Cl,–,–,–,–,–,–
CC1(C)CC(=O)C(CC2CCCCC2=O)C(=O)C1 (stereo not given),–,–,–,–,–,–
Cc1ccc(NC(=O)Cn2c(=O)n(-c3ccccc3)c(=O)c3ccc(C(=O)NCc4ccc5c(c4)OCO5)cc32)c(C)c1,·,–,·,·,–,–
CCn1c(=O)c2ccccc2n(Cc2ccc([N+](=O)[O-])cc2)c1=O,–,–,–,–,–,–
CCOC(=O)N1CCC(NC(=O)CS(=O)(=O)Cc2nc(-c3ccccc3C)oc2C)CC1,–,–,–,–,?,45µM
CCc1ccc(-n2nc3cc(C)c(NC(=O)c4cccc5ccccc45)cc3n2)cc1,·,–,·,·,–,–
CCOC(=O)c1c(C)n(C)c2ccc(O)c(CN3CCCCC3)c12,–,–,–,–,?,–
SMILES,RE007 growth inh,Tb PYK inh,AmpC inh no detg,SARS PLpro yeast,AmpC detergent,Sm TGR block
COc1ccc(NC(=S)NC(=O)/C=C/c2ccco2)cc1,–,–,15.8µM,–,–,10µM
Cc1cccc(NCCC(=O)c2ccc(Br)cc2)c1,?,–,–,–,–,5.6µM
Cc1ccc2nc(-c3ccc(O)c(O)c3)cn2c1,–,–,–,–,–,?
CC(C)Oc1cccc(C(=O)NC(=S)Nc2ccc(Cl)c(C(=O)O)c2)c1,–,–,–,?,–,39.8µM
O=C(CN1C(=O)CC(c2ccco2)Sc2ccccc21)Nc1ccccc1F (stereo not given),–,–,–,?,–,25µM
COc1ccc(C(=O)NC(=S)Nc2ccc(Cl)c(C(=O)O)c2)cc1,–,–,–,–,–,39.8µM
CCOc1ccccc1CNC(=O)c1cnc2sc(N3CCOCC3)nn2c1=O,·,–,·,·,–,–
CC(C)CCNC(=O)C1CCC(Cn2c(=O)c3sccc3n(CC(=O)NC(C)C)c2=O)CC1 (stereo not given),·,–,·,·,–,–
O=[N+]([O-])c1ccc2c(c1)nc1n2CCN(c2ccccc2)C1,–,–,–,–,–,28µM
CC(C)c1ccc(NC(=O)c2cc3sc(Cl)cc3n2C)cc1,·,–,·,·,–,–
Cc1cc(SCNC(=O)c2ccccc2)ncn1,–,–,–,–,–,14µM
CN(C)CCNc1ncnc2c1sc1nc(N3CCCC3)c3c(c12)CC(C)(C)OC3,–,–,–,–,–,–
CCc1ccc(CNCc2c(C(=O)O)n(Cc3cccc(F)c3)c3cc(OC)ccc23)cc1,·,–,·,·,–,–
CC(/C=C/c1ccco1)=N\NC(=O)COc1ccc(C)c(C)c1,–,–,–,–,–,7.08µM
Cc1ccc(C)n1-c1cccc(S(=O)(=O)N2CCOCC2)c1,–,–,–,–,–,35µM
O=C(CSc1oc(-c2ccccc2)nc1S(=O)(=O)c1ccccc1)NCC1CCCO1 (stereo not given),–,–,–,–,–,–
O=C(COC(=O)/C=C/c1ccc(Br)o1)NC1CCCCC1,–,–,–,–,–,12.6µM
O=C(O)CC1(CC(=O)N2CCN(CCO)CC2)CCCC1,–,–,–,–,–,–
O=C(Nc1ccc2c(c1)OCO2)NC1(C(F)(F)F)Oc2ccccc2O1,–[3.69 µM],·,–,–,?,35µM
CC(C)C1Nc2c(O)cc(Cl)c([N+](=O)[O-])c2C2C=CCC21 (stereo not given),?,–,–,–,–,7.1µM
CC1(C)Cc2c(c(-c3ccco3)nc3sc4c(NCC5CCCO5)ncnc4c23)CO1 (stereo not given),·,?,–,–,–,79µM
Cc1ccc(CNC(=O)c2ccc3c(c2)c(C)c(C)n3Cc2ccc(Cl)cc2)o1,·,–[15.4 µM],·,·,–,–
Cc1cc(-c2ccccc2)nc(N/N=C/c2ccc(O)cc2)n1,–,–,–,–,–,–
COc1ccc(S(=O)(=O)N2CCC(C(=O)N(C)Cc3ccc(C)o3)CC2)cc1OC,–,–,–,–,–,40µM
CNc1sc(C(=O)c2ccc(F)cc2)c(N)c1-c1nc2ccccc2s1,?,?,–,–,?,39.8µM
COc1ccc(Cc2nc3ccc(C(=O)NCCc4ccc(Cl)cc4)cc3o2)cc1,·,–,·,·,–,–
COc1ccc(OC)c(/C=N/NC(=O)c2ccc(Cn3cc([N+](=O)[O-])cn3)o2)c1,–,–,39.8µM,–,?,–

# From PubChem BioAssay
